From PubChem BioAssay (Tox21)
Values joined by “and” are separate entries in the source; they are usually repeats but may differ in a detail not shown here. Equal values may be shown once. Inconclusive results are not listed. Where a call stands in place of a potency, no number is given. Active and inactive are the calls of the source. Calls follow the shape of the dose curve; as a rule, active = well fitted activation curve with a large enough effect in the repeat runs; inconclusive = weak or mixed curves; inactive = no such curve, though single readings can be large or run the other way.

Assay: qHTS assay for small molecules that induce genotoxicity in human embryonic kidney cells expressing luciferase-tagged ATAD5 (AID 651632); also: nearly all actives have a fitted effect of over 15% in size
Details: HEK293T ATAD5-luciferase induction, 16 h; series mostly up to 83.3 µM
From the text: U.S. Tox21 Program National Center for Advancing Translational Sciences [NCATS] NIH Chemical Genomics Center [NCGC] U.S. Environmental Protection Agency [EPA] National Institutes of Environmental Health Sciences [NIEHS] National Toxicology Program [NTP] U.S. Food and Drug Administration [FDA] Tox21 Assay Overview: As cancer cells divide rapidly and during every cell division they need to duplicate their genome by DNA replication. The failure to do so results in the cancer cell death. Based on this concept, many chemotherapeutic agents were developed but have limitations such as low efficacy and severe side effects etc. A new cell based assay was developed to find the compounds that effectively block DNA replication either by directly damaging DNA or by inhibiting other cellular mechanisms. Enhanced Level of Genome Instability Gene 1 (ELG1; human ATAD5) protein levels increase in response to various types of DNA damage. Using a luciferase reporter-gene tagged with ATAD5, a cell-based assay [developed by Kyungjae Myung, NHGRI, NIH] was used to measure the induction of ATAD5 in human embryonic kidney cells (HEK293T). So, increase in luciferase activity can be used to identify the compounds that cause genetic stress.
Tox21 Assay Protocol Summary: For genotoxicity screening, 2,000 cells in 5 uL/well were dispensed into white, solid-bottom 1536-well plates using a Multidrop Combi (Thermo Scientific) dispenser. Following transfer of 23 nL compound or DMSO vehicle by a pin tool, the plates were incubated 16 hr at 37C and 5% CO2. 5 ul Amplite (AAT Bioquest, Inc.) was then added to each plate and following 30 min incubation at room temperature, luciferase activity was quantified on a ViewLux CCD-based plate reader.
Potency is read from the fitted curve at half-maximal effect.

| Structure (SMILES) | Potency |
| --- | --- |
| Nc1ccc(Nc2ccccc2)cc1 | inactive |
| CC(=O)Oc1ccccc1C(=O)Nc1ncc([N+](=O)[O-])s1 | 1.33 µM (active) |
| C#C[C@]1(O)CC[C@H]2[C@@H]3CCc4cc(OC)ccc4[C@H]3CC[C@@]21C | inactive |
| CCCCNS(=O)(=O)c1ccccc1 | inactive |
| O=C1c2cccc(O)c2C(=O)c2c(O)cccc21 | inactive |
| COc1c(Cl)c(Cl)c(Cl)c(Cl)c1Cl | inactive |
| c1cc(-c2ccncc2)ccn1 | inactive |
| Cc1c(OCC(F)(F)F)ccnc1CS(=O)c1nc2ccccc2[nH]1 (stereo not given) | inactive |
| CCCC(=O)O | inactive |
| C=C(C)C(=O)OCCOC(=O)C(=C)C | inactive |
| CCCCC(CC)COCC1CO1 (stereo not given) | inactive |
| CC(=O)CC/C=C(\C)CCC=C(C)C | inactive |
| CC(C)OC=O | inactive |
| Cc1cccc(C(=O)O)c1 | inactive |
| O=c1oc(=O)c2cc3c(=O)oc(=O)c3cc12 | inactive |
| C[Si](C)(C)O[Si](C)(C)C | inactive |
| C/C=C/C(=O)O | inactive |
| CC(=O)C1(C)CC2=C(CCCC2(C)C)CC1C (stereo not given) | inactive |
| CC(=O)c1ccccn1 | inactive |
| CC1=CCC(C(C)(C)O)CC1 (stereo not given) | inactive |

| Structure (SMILES) | Potency |
| --- | --- |
| O=C(c1ccccc1)c1ccccc1O | inactive |
| c1ccc2c(c1)c1cccc3ccc4cccc2c4c31 | inactive |
| c1ccc2sc(SSN3CCOCC3)nc2c1 | inactive |
| CN(C)c1nc(N(C)C)nc(N(C)C)n1 | inactive |
| C=CC(C)(CCC=C(C)C)OC(C)=O (stereo not given) | inactive |
| CCC(C)CO (stereo not given) | inactive |
| CC(C)OC(=O)C(C)(C)Oc1ccc(C(=O)c2ccc(Cl)cc2)cc1 | inactive |
| c1ccc2c(c1)Oc1ccccc1S2 | inactive |
| CC(C)=CCC/C(C)=C\CO | inactive |
| C[C@]12CC[C@H]3[C@@H](CCC4=CC(=O)CC[C@@]43C)[C@@H]1CC[C@@H]2C(=O)CO | inactive |
| CC(C)OB(OC(C)C)OC(C)C | inactive |
| Oc1ccc(O)cc1 | inactive |
| C[C@]12CCC(=O)C=C1CC[C@@H]1[C@@H]2C(=O)C[C@@]2(C)[C@H]1CC[C@]2(O)C(=O)CO | inactive |
| O=C(/C=C/C=C/c1ccc2c(c1)OCO2)N1CCCCC1 | 10.9 µM (active) |
| CCOCCOCCO | inactive |
| COC(=O)C1=C(C)NC(C)=C(C(=O)OCCN(C)Cc2ccccc2)C1c1cccc([N+](=O)[O-])c1 (stereo not given) | inactive |
| CCCCCCCCCC(=O)OC | inactive |
| Cc1ccc(C(=O)c2cc(O)c(O)c([N+](=O)[O-])c2)cc1 | inactive |
| O=C=Nc1ccc(Cc2ccc(N=C=O)cc2)cc1 | inactive |
| c1cc(N(CC2CO2)CC2CO2)ccc1OCC1CO1 (stereo not given) | 13.7 µM (active) and 17.2 µM (active) |
